# Results: the supplement of paper PMC10849652
# Of roughly 7,900 targets only a part is listed; those with a hit were picked by preference. About 0.6% of all pairs of compound and target were hits. Values without a mark were called inactive.
# Compound: C1COCCN1CCN2C3=CC=CC=C3N=C2NC(=O)C4=CC(=CC=C4)[N+](=O)[O-] [IRAK-1-4 Inhibitor I]
# Assay: log2 fold change, soluble protein after heating vs DMSO (PISA); higher = thermal stabilisation; K562 cells, 10 uM, 30 min; active = over 0.2 and 3.5 SD of the protein, either way, in both replicates (recomputed)
# Procedure, shortened: (§1)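 Thermal stability values are relative to control samples and come from duplicates. They are expressed as log2 fold changes. For measurement, K562 cells (2×10^6 cells/mL) received 10 μM compound for 30 min, and aliquots were heated for 3 min over 48°C-58°C, pooled, and extracted at 4°C in PBS with 0.5% NP-40. Soluble protein, the supernatant after 21,000xg for 90 min, was quantified by TMTpro 16plex LC-MS/MS with equalised channel sums.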
# Sequence of UniProt A8MTT3 (A8MTT3 whole entry, looked up): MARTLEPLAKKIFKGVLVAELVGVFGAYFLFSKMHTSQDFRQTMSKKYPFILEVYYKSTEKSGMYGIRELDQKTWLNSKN
# Sequence of UniProt P11802 (P11802 whole entry, looked up): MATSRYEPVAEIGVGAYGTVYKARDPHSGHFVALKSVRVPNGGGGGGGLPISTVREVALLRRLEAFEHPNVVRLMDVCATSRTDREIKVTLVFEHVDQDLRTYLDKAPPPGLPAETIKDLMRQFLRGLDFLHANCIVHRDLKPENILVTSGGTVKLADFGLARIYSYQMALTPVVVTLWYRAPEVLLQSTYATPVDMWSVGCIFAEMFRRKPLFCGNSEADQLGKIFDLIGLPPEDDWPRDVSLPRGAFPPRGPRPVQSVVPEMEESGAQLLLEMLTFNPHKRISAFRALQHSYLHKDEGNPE
# Sequence of UniProt Q13111 (Q13111 whole entry, looked up): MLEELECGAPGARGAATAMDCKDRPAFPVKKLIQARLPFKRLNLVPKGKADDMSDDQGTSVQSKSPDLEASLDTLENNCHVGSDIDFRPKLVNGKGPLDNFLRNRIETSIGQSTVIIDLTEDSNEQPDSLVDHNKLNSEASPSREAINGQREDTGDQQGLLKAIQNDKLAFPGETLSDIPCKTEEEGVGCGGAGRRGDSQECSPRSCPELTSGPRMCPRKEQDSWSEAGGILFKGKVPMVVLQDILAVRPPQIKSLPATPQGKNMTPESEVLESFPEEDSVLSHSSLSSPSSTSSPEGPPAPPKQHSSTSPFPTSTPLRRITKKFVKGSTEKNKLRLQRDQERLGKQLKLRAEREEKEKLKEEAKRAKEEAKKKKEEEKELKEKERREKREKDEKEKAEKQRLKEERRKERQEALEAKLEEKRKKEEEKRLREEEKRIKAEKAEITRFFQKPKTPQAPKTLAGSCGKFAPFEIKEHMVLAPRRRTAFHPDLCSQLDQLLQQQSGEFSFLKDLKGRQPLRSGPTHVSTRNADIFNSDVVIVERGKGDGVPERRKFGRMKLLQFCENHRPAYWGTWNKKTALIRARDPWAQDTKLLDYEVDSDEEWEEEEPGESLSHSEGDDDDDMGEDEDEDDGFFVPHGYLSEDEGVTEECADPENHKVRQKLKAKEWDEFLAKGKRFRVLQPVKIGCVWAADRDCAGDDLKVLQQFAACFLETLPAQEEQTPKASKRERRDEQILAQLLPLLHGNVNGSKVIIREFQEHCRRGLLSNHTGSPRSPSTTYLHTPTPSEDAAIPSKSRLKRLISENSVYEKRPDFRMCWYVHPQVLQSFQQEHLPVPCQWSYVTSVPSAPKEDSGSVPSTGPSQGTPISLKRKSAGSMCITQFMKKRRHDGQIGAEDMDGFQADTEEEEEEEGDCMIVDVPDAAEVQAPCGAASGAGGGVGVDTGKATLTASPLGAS
# Sequence of UniProt P46527 (P46527 whole entry, looked up): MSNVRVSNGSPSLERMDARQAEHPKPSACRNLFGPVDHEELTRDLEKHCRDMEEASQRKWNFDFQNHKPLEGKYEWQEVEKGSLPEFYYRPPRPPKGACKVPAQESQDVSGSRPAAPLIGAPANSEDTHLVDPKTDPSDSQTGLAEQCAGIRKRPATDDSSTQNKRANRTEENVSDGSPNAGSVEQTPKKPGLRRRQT
# Sequence of UniProt P51790 (P51790 whole entry, looked up): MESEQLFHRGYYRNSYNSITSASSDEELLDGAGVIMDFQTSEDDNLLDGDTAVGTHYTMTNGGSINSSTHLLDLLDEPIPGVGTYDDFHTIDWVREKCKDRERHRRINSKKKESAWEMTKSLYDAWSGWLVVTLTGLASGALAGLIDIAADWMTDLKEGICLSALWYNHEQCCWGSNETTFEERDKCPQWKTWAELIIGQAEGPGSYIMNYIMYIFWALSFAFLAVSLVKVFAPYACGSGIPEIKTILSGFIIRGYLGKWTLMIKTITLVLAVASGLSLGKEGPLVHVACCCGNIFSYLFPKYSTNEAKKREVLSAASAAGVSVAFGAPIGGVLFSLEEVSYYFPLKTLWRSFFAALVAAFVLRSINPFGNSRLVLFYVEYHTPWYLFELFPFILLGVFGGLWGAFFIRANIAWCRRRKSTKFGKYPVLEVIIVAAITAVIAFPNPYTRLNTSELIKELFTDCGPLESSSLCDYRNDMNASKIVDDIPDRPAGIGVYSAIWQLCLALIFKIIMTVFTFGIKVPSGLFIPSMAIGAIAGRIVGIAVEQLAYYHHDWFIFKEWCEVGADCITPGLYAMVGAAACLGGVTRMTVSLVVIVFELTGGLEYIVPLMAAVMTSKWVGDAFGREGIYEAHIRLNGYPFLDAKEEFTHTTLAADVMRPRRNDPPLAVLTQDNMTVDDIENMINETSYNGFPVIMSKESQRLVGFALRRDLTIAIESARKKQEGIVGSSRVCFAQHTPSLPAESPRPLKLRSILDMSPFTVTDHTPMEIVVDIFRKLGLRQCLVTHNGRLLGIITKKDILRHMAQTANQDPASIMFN
# Sequence of UniProt Q14061 (Q14061 whole entry, looked up): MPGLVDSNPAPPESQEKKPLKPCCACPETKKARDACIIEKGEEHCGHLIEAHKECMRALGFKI
# Sequence of UniProt P24863 (P24863 whole entry, looked up): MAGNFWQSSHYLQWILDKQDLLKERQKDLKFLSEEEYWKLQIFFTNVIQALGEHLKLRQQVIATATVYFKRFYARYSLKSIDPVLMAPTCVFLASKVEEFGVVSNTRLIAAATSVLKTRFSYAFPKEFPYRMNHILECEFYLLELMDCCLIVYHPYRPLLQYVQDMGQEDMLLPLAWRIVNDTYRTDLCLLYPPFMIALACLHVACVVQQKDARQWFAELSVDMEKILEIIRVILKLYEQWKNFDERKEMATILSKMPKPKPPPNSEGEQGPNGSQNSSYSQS
# Sequence of UniProt Q96MX0 (Q96MX0 whole entry, looked up): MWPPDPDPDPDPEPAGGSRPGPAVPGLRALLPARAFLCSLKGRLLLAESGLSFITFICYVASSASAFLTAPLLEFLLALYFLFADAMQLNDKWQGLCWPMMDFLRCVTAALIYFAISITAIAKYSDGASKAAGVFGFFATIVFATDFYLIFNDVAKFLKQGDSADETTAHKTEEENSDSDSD
# Sequence of UniProt Q92828 (Q92828 whole entry, looked up): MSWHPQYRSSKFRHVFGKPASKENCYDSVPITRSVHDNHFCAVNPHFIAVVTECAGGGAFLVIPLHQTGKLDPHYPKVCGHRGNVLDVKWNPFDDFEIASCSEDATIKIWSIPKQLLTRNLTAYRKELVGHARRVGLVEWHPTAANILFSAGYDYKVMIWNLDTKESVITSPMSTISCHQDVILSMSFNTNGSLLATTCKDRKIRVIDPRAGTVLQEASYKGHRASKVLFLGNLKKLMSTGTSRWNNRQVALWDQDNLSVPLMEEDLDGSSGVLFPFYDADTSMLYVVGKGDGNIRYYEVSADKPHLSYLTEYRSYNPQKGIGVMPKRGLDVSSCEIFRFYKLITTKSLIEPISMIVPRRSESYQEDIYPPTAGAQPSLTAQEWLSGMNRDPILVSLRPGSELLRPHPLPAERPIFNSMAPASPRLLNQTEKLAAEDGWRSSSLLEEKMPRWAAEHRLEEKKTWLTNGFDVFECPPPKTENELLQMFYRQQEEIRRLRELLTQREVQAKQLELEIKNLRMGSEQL
# Sequence of UniProt O75956 (O75956 whole entry, looked up): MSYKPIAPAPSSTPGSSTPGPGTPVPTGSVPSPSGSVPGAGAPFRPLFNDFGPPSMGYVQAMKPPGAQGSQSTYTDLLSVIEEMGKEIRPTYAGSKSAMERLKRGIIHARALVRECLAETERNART
# Sequence of UniProt Q00535 (Q00535 whole entry, looked up): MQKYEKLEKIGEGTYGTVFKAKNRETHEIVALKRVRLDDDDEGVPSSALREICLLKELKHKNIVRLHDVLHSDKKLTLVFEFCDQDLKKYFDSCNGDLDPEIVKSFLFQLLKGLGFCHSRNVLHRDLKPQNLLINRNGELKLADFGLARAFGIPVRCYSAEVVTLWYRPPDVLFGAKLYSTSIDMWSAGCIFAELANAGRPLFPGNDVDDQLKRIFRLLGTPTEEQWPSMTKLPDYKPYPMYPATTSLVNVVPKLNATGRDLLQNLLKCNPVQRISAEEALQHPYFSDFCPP
# Sequence of UniProt P30281 (P30281 whole entry, looked up): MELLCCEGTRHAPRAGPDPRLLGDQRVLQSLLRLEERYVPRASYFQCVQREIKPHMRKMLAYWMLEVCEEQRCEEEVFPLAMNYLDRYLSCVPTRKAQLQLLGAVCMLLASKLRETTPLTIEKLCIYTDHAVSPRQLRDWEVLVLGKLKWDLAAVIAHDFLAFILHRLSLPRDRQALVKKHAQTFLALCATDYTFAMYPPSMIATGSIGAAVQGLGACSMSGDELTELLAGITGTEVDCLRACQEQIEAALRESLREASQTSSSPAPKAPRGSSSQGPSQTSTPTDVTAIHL
# Sequence of UniProt O95628 (O95628 whole entry, looked up): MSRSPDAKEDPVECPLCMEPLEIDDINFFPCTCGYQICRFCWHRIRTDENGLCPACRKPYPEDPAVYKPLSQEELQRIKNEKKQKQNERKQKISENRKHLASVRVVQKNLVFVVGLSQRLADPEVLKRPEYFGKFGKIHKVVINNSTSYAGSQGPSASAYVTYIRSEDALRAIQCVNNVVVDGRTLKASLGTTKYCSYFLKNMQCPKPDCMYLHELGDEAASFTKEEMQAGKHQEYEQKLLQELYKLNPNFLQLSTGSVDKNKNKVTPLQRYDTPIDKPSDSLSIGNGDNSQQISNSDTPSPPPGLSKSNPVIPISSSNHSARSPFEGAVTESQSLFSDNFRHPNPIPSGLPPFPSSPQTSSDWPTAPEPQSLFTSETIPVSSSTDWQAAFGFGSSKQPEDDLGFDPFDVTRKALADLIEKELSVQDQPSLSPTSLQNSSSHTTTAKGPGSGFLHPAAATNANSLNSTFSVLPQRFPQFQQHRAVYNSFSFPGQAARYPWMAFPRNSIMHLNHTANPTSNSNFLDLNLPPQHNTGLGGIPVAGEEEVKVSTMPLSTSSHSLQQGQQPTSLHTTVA
# Sequence of UniProt P24311 (P24311 whole entry, looked up): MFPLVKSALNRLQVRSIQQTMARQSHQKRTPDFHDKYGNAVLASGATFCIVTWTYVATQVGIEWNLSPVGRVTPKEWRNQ
row,Target,log2 fold change
1,CDK4 (UniProt P11802),0.001
2,CLCN3 (UniProt P51790),0.014
3,CEBPZOS (UniProt A8MTT3),-0.034
4,COX17 (UniProt Q14061),-0.14

# Compound: C=CC(=O)N1CCC[C@@H](n2nc(-c3ccc(Oc4ccccc4)cc3)c3c(N)ncnc32)C1 [ibrutinib]
# Assay: as above
# Procedure, shortened: as §1
row,Target,log2 fold change
1,CHAF1A (UniProt Q13111),-0.143
2,CCNC (UniProt P24863),-0.082
3,COX7B (UniProt P24311),0.074
4,CAV2 (UniProt P51636),0.105
5,CDK5 (UniProt Q00535),-0.009
6,CNOT4 isoform 9 (UniProt O95628),0.089
7,CCND3 (UniProt P30281),-0.063
8,CDK2AP2 (UniProt O75956),0.011
9,CDKN1B (UniProt P46527),0.015
10,CORO2A (UniProt Q92828),-0.068
11,CNN3 (UniProt Q15417),-0.067
12,CDK17 isoform 2 (UniProt Q00537),0.003
13,CENPE (UniProt Q02224),-0.184
14,CCNDBP1 (UniProt O95273),-0.184
15,CMTM3 (UniProt Q96MX0),0.014
16,CDC25B isoform 4 (UniProt P30305),0.037
17,CDK4 (UniProt P11802),-0.004
18,CEBPZOS (UniProt A8MTT3),-0.095

# Compound: CC(=O)c1cnc2ccc(-c3cc(Cl)c(O)c(Cl)c3)nc2c1N[C@H]1CC[C@H](CN(C)C)CC1
# Assay: as above
# Procedure, shortened: as §1
row,Target,log2 fold change
1,"CLUH, A0A494C0R8",0.508 (active)
2,CHAF1A (UniProt Q13111),-0.118
3,CLINT1 isoform 3 (UniProt Q14677),0.135
4,CCNC (UniProt P24863),0.595 (active)
5,CLPP (UniProt Q16740),0.022
6,COX7B (UniProt P24311),0.034
7,CLN5 (UniProt O75503),-0.03
8,CDK19 (UniProt Q9BWU1),0.541 (active)
9,CAV2 (UniProt P51636),0.025
10,CDK5 (UniProt Q00535),0.038
11,CLTB (UniProt P09497),0.089
12,COG2 (UniProt Q14746),-0.042
13,C15orf41 (UniProt Q9Y2V0),0.062
14,CNOT4 isoform 9 (UniProt O95628),0.189
15,C19orf54 (UniProt Q5BKX5),0.045
16,CLASP2 (UniProt O75122),-0.852
17,CCND3 (UniProt P30281),0.078
18,CDCA2 (UniProt Q69YH5),0.011

row,Target,log2 fold change
1,CDK2AP2 (UniProt O75956),0.094
2,CD84 (UniProt Q9UIB8),-0.166
3,CDKN1B (UniProt P46527),0.173
4,CORO2A (UniProt Q92828),-0.022
5,CLUH (UniProt O75153),0.467 (active)
6,CNN3 (UniProt Q15417),-0.007
7,CDK17 isoform 2 (UniProt Q00537),0.258
8,CENPE (UniProt Q02224),0.431
9,CCNDBP1 (UniProt O95273),0.071
10,CLSPN (UniProt Q9HAW4),-0.04
11,CLPTM1L (UniProt Q96KA5),-0.033
12,CMTM3 (UniProt Q96MX0),0.003
13,CLN8 (UniProt Q9UBY8),-0.164
14,CDC25B isoform 4 (UniProt P30305),-0.302
15,CDK4 (UniProt P11802),0.685 (active)
16,CLCN3 (UniProt P51790),-0.062
17,CEBPZOS (UniProt A8MTT3),0.003
18,COX17 (UniProt Q14061),-0.052
